# From the supplement of paper PMC6555819
# Experiments:
# Assay in all cases: PBM binding z-score (relative to random genomic background probes); higher = stronger binding; sequences stand for … in GC…GCGATTGACAGCGTAGAATGAAGG
# [1] = tested on: PPARg:RXRa DBDmut IVT, anti-RXR (DBD mutation: RXRa K156A/R161A, NR concentration 270 nM, RXRa partner concentration 90 nM)
# How it was run: (§1)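 Binding z-scores take random background probes as their reference. They come from custom Agilent 4×180K protein-binding microarrays incubated 1 h with ligand-free nuclear receptor dimers, with antibodies against each partner (one per run) detecting binding. Scanned fluorescence was regression-normalized.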
# [2] = tested on: PPARg:RXRa IVT, anti-PPARg (NR concentration 270 nM, RXRa partner concentration 90 nM)
# How it was run: as §1
# [3] = tested on: PPARg DBDmut:RXRa IVT, anti-PPARg (DBD mutation: PPARg1 K132A/R137A, NR concentration 270 nM, RXRa partner concentration 90 nM)
# How it was run: as §1
# [4] = tested on: PPARg DBDmut IVT, anti-PPARg (DBD mutation: PPARg1 K132A/R137A, NR concentration 270 nM)
# How it was run: as §1
# [5] = tested on: PPARg homodimer (NR concentration 180 nM)
# How it was run: as §1
# [6] = tested on: PXR:RXRa (NR concentration 270 nM, RXRa partner concentration 90 nM)
# How it was run: as §1
# [7] = tested on: PXR homodimer (NR concentration 270 nM)
# How it was run: as §1
# [8] = tested on: RARa:RXR (NR concentration 270 nM, RXRa partner concentration 90 nM)
# How it was run: as §1
# [9] = tested on: RARa homodimer (NR concentration 270 nM)
# How it was run: as §1
# [10] = tested on: RARb:RXRa (NR concentration 270 nM, RXRa partner concentration 90 nM)
# How it was run: as §1
Sequence,PBM binding z-score [1],PBM binding z-score [2],PBM binding z-score [3],PBM binding z-score [4],PBM binding z-score [5],PBM binding z-score [6],PBM binding z-score [7],PBM binding z-score [8],PBM binding z-score [9],PBM binding z-score [10]
ATATGTAGGTTAGCTGGGGTCGTTCAGACTAGGC,6.38,6.16,1.24,1.41,0.751,4.69,1.3,2.76,0.512,1.51
ATATGTAGGTTATCCGGTCATTCAGTTTGCGCAT,7.35,6.98,1.53,1.86,0.982,1.65,1.86,1.65,0.474,2.19
GCATATAGGTAATAAAAGGTGAAAGTCCGATTGT,3.99,3.33,0.83,0.676,1.38,0.771,0.163,2.04,0.974,1.12
GCGACTGGGGCAAACCAGGTTACCATAAGGTTGG,4.47,3.82,-1.05,-0.639,-0.0869,0.736,-0.522,0.63,-0.483,0.961
TCTTGTAGATCAACAGGAGGTTACGAAAGATCGA,1.67,1.04,0.791,0.725,0.494,0.945,0.0297,1.38,-0.191,0.551
ACTATTAGTGGACTTAGGGCAACCGATACGACGC,0.261,0.425,0.622,0.53,-0.531,-0.184,0.307,-0.1,0.447,0.196
TTACCAAGGTGAAAGGTCTTTGATGCACGCCTTG,2.19,4.37,0.282,0.356,1.16,1.19,-0.419,1.96,0.0646,1.96
CCGCCTGGGGCAGAAAGGTTACCATACCATCCGG,-0.75,-0.444,-1.12,-1.51,0.297,0.861,-0.276,1.49,-0.241,1.83
ATAACGAGGGCAATGAGTTGATAGCACGGGTGGC,3.37,2.77,1.02,0.667,0.411,2,5.03,0.222,-0.438,2.02
AGAATGAGGTTATACGTAGATCAGGGCAGAAAGT,4.01,2.15,0.485,0.402,0.774,1.45,1.34,1.82,0.705,1.51
CAAACTAGGTCAAGAGGTCAAAGTGCGCTTCCCG,8.41,8.51,1.86,0.825,5.5,6.13,2.6,7.48,2.21,5.47
TCTGCTAGGTCAACGATCGTCAGCTAATCTGCTA,4.39,4.24,-0.071,-0.625,0.478,0.836,-0.972,1.79,-1.13,3.96
TTACGAAGGTGAGCTGAGGTCGTTGATCCAACTC,0.758,1.28,-0.294,-0.134,0.215,5.29,0.95,1.56,-0.794,1.79
TGAATGAGGTTAAGGATCAGGGAACGTGGCGTCG,1.6,2.61,0.781,-0.105,0.99,1.08,-0.0179,2.08,0.367,2.03
GGAACGAGGGCAAGTTGATAACAGAGTTTGATGG,3.17,2.87,0.0927,0.0422,0.807,0.857,0.526,0.565,-0.181,2.38
ATATGTAGGCTAAGGGTCATTCAGGTTGGTTCGC,5.51,6.21,1.21,1.43,2.35,4.78,1.76,4.17,0.917,3.36
ATCTCTAGGTAAAGATAGTTCAGTGTATGCAAAT,1.71,1.89,0.591,1.15,1.3,1.32,0.866,1.11,0.968,0.53
CAGCCTAGGTCAGGGCCAGTGTAGGAGGAACGTT,1.13,1.58,-0.0989,-1.49,0.588,0.476,-0.524,1.01,-0.522,3.5
CGTCCAAGGTCAGAGAGGTCAGCGAATGCCGAGT,3.1,3.68,-0.551,-0.132,3.56,6.27,10.9,6.31,2.51,5.22
CGAACGAGGGCATGAGTTGATATCAAATGCCGAT,3.23,2.11,0.21,-0.287,0.26,0.636,-0.013,0.352,-0.464,2.01
ACTTACGGGTCAACGCGGTTATAGCACGCGTATA,3.64,4.12,1.26,1.32,1.91,3.92,0.241,4.45,0.802,4.04
GCTAGCAGGCCATTTGGGTCACACAATGACGGGC,2,2.63,-0.238,-0.979,0.139,0.906,0.00293,1.05,-0.205,1.61
ACTAGTTGGTCAGGTGAGGTCACACACAATTCGG,1.77,3.37,0.914,0.637,3.1,5.46,2.28,4.89,2,3.44
CATACAGGGTCAGCTAGGCCAGAGGAGGGACGGC,0.736,2.07,1.18,1.1,1.66,2.15,-0.08,3.04,0.169,4.16
ATATGTAGGTTCAGGGTCATTCAGGTTGGTTCGC,3.41,4.69,1.38,1.25,3.72,5.44,5.1,5.15,2.39,3.41

Sequence,PBM binding z-score [1],PBM binding z-score [2],PBM binding z-score [3],PBM binding z-score [4],PBM binding z-score [5],PBM binding z-score [6],PBM binding z-score [7],PBM binding z-score [8],PBM binding z-score [9],PBM binding z-score [10]
TCTCGGAGGATACGAAAGGTCAGAGCTCGACATC,1.32,1.03,-1.04,-0.436,2.71,3.67,0.308,4.51,0.99,3.69
ACTCAGAGGACAAAGGTCAGAGCTACGCCAGTGA,1.49,3.79,-0.0394,-0.208,3.47,4.07,0.501,5.53,1.81,4.71
CTCGAAAGGTCGGTTGAGATGAGTATACGGATAA,-0.21,0.247,0.456,0.37,0.803,1.01,0.26,1.37,0.533,2.86
ACTAGCAGGCCAAGCTTGGGTCACTCAAACAAAG,1.14,0.724,-0.775,-0.566,0.296,0.742,-0.908,1.66,-1.21,1.77
TTGCCTAGGTCATTCAGGGGCCAGTATAGAAAGC,1.9,2.33,0.195,-0.447,2.69,2.63,0.107,4.21,-0.129,3.93
CGTCAAAGTTCAACTAAGGTAAAGTAAAGCACGC,0.496,2.11,0.89,1.16,3.47,5.32,2.92,4.16,2.06,5.39
TCTAGTTGGTCACGGAGGCCACACACGACGGGTA,2.18,2.47,0.779,0.634,0.778,0.694,0.425,0.748,0.249,2.16
TGAATGAGGTTAAAGATCAGCGAACGTGGCGTCG,2.09,3.38,1.34,0.131,0.5,1.89,-0.0611,2.82,-0.162,1.88
GCATATAGGGAATACAAGGTGAAAGTCCGATTGT,1.83,1.35,0.819,-0.152,0.308,0.0196,-0.0382,1.58,0.263,0.266
CCTAGCAGGCCAGGGACACTCAAGCATTTCGCTT,0.0615,-0.258,-0.983,-1.15,-0.379,-0.644,-0.46,-0.225,-0.182,0.347
AGAACGAGAGCAATGAGTTGATAGCACGGGTGGC,0.0253,-0.231,-0.979,-0.694,-1.02,-0.378,-0.202,-0.818,-0.732,-0.525
TAGCCTAGGTCAGATCGGGCTAGTATACGCTATA,0.118,1.07,-0.407,-0.708,0.037,0.63,-0.428,1.5,-0.679,2.78
CCGAGTAGGTTATGGGGCATTCACGCAACGGTGA,3.46,3.48,0.0074,-0.799,1.81,-0.0726,-0.244,0.125,0.665,1.06
CGAACGAGGGCATGAGTTGATAACAAATGCCGAT,2.8,1.8,0.105,-0.206,0.149,0.497,0.164,0.612,-0.168,1.83
ATACCAAGGTGATCGTGAGGTAGTTGATACTAAC,0.454,0.993,1.09,0.92,-0.0605,-0.117,0.172,-0.156,0.171,0.566
AGAACGGGGGCACGCTGAGTTGATAGCAGAGTAG,4.63,6.15,9.13,9.69,2.35,3.72,1.03,2.98,0.451,3.1
ATATGTAGGTTAGCTGGGGTCATTTAGACTAGGC,6.26,6.32,1.68,2.06,2.64,6.23,3.22,5.08,0.828,2.89
CATACAGGGTCAGGTAGGCCAGAGTAGGGACGGC,0.321,2.48,0.416,0.457,1.75,2.23,0.241,3.46,0.612,3.73
CTCAAAAGGTCGGTTGAGGTGAGTATACGGATAA,-0.129,1.12,0.328,0.889,0.591,3.26,0.191,2.82,-0.384,3.4
ATCGAAAGGTCGTGAGGTGAGTATACAGAAAGGC,-0.0528,2.47,1.08,1.25,2.77,3.39,0.278,4.21,0.287,4.02
GCTTGTAGTTCAAGGTTAAGAAAGACTAAGCTAA,-0.00904,0.825,0.1,0.576,0.358,1.71,0.883,1.74,0.195,2.61
CTCGAAAGGTCGGTTGAGGTGAGTATGCGGATAA,0.239,1.05,-0.43,0.0422,1.08,2.93,0.0767,2.11,0.202,3.01
GTTATTAGTTGAAAGGGCAACCGAATGATTCTCG,1.31,1.82,1.34,1.6,3.38,1.26,1.4,1.87,3.11,2.55
AGAATGAGGTTATTCAGATCAGGGAATTGCGGTC,3.18,2.64,0.879,0.0193,0.501,1.8,0.717,1.98,0.495,1.68
